Screens from PubChem.
Pf Dd2 growth: P. falciparum Dd2 growth inhibition; SYBR Green, 72 h; hits give low values; activity change, % at 10 µM; 94,000 compounds, 2.3% hits; AID 1159554; in the data active means activity change below about -80%; inconclusive means no clear call, values can overlap the other calls
C diff HTS: blocks growth of Clostridium difficile; Clostridium difficile clinical isolate growth, OD600, 24 h; hits give low values; growth activity, negative = inhibition, % at 16 µg/mL (by protocol); 86,000 compounds, 0.25% hits; AID 1259249;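 active means mean growth activity at or below -80% and every replicate also at or below -80%; inconclusive means mean at or below -80% but some replicate above -80%; inactive means mean growth activity above -80%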
T cruzi growth-1: blocks T. cruzi growth in NIH3T3 culture; 77,000 compounds, 5.9% hits; AID 624255; T. cruzi beta-gal in NIH3T3, GalScreen luminescence, 90 h; inhibition, % at 8.34 µM;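 active means mean inhibition above about 93%, with at least 55% of replicates each passing it, limit read from the data, passing the limit was not always enough; inconclusive means only one of those two conditions holds; inactive means neither condition holds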
T cruzi growth-2: Trypanosoma cruzi proliferation inhibition; 5,600 compounds, 72% hits; inhibition, % at 8.35 µM; AID 651739; shares compounds with T cruzi growth-1; T. cruzi beta-gal in NIH3T3, GalScreen luminescence, 90 h;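 active means mean replicate inhibition above about 95% and at least 55% of replicates individually reaching it, limit read from the data; inconclusive means only one of the two criteria is met; inactive means neither criterion is met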
T cruzi growth-3: blocks T. cruzi growth in NIH3T3 host cells; shares compounds with T cruzi growth-1; T. cruzi beta-gal in NIH3T3, GalScreen luminescence, 90 h; inhibition, % at 2.09 µM; 5,600 compounds, 21% hits; AID 651740;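 active means mean inhibition above about 95%, with at least 55% of replicates also reaching it, limit read from the data; inconclusive means meets just one of the two conditions; inactive means meets neither condition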
NIH3T3 tox: NIH/3T3 (mouse) viability loss | cytotoxicity (signal decrease), % at 8.35 µM | shares compounds with T cruzi growth-1 | NIH/3T3 viability, CellTiter-Glo ATP luminescence, 90 h | 5,600 compounds, 14% hits | AID 651742;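 active means mean signal decrease across replicates above about 35% based on untreated-well scatter, with enough replicates individually passing, limit read from the data; inconclusive means no rule stated though some were filed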
3T3 cytotox 2: kills mouse NIH/3T3 fibroblasts | shares compounds with T cruzi growth-1 | NIH/3T3 viability, CellTiter-Glo ATP luminescence, 90 h | inhibition, % at 24.9 µM | 5,600 compounds, 56% hits;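 active means mean loss of cell viability signal at or above a set limit, and enough replicates individually reaching it; inconclusive means meets only the mean limit or only the replicate share; inactive means meets neither condition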
A number is an active result; – = inactive; ? = inconclusive; · = not tested or not shown. This is a sample that favours compounds with a hit; in the whole collection about 6.8% have one here.

SMILES | Pf Dd2 growth | C diff HTS | T cruzi growth-1 | T cruzi growth-2 | T cruzi growth-3 | NIH3T3 tox | 3T3 cytotox 2
COc1cccc(S(=O)(=O)N2C[C@H](O)COC[C@@H]3O[C@H](CC(=O)N4CCN(C)CC4)CC[C@H]32)c1 | – | · | – | · | · | · | ·
CC=Cc1ccc2n(c1=O)C[C@@H]1[C@@H](CO)[C@H](C(=O)N3CCC(Cc4ccccc4)CC3)N(CCC)[C@H]21 (mixture of isomers) | ? | – | · | · | · | · | ·
O=C(C1CCCC1)N1CCCCN2[C@H](CO)[C@@H](c3ccc(C#CC4(O)CCCC4)cc3)[C@H]2C1 | – | – | 104.4 | – | – | – | –
C[C@@H]1CN([C@H](C)CO)C(=O)Cc2cc(NS(=O)(=O)c3ccccc3)ccc2O[C@@H]1CN(C)S(=O)(=O)c1ccc(Cl)cc1 | – | – | – | · | · | · | ·
C[C@@H]1CCCCO[C@@H](CN(C)Cc2ccc(C(F)(F)F)cc2)[C@@H](C)CN([C@@H](C)CO)C(=O)c2cc(N(C)C)ccc2O1 | – | – | 97 | 104 | – | – | 28
O=C(Nc1ccccc1F)N1CCCCN2[C@H](C1)[C@H](c1ccc(C#Cc3ccccc3)cc1)[C@@H]2CO | – | – | – | · | · | · | ·
CC(C)NC(=O)Nc1ccc2c(c1)C(=O)N([C@@H](C)CO)C[C@@H](C)[C@@H](CN(C)C)O2 | – | – | – | · | · | · | ·
CC(C)CC#Cc1cnc2c(c1)C(=O)N([C@H](C)CO)C[C@@H](C)[C@@H](CN(C)Cc1ccccc1F)O2 | – | – | – | · | · | · | ·
C[C@@H]1CCCCO[C@@H](CN(C)C(=O)NC2CCCCC2)[C@H](C)CN([C@H](C)CO)C(=O)c2cc(NC(=O)CCCN(C)C)ccc2O1 | – | – | – | · | · | · | ·
CO[C@H]1CN(C)C(=O)c2ccc(NC(=O)c3cc(C)on3)cc2OC[C@@H](C)N(CC2CC2)C[C@H]1C | – | · | – | · | · | · | ·
COc1ccccc1C#Cc1ccc([C@H]2[C@H](CO)N3CCCCN(C(=O)C4CCCC4)C[C@@H]23)cc1 | – | – | 107 | 106 | 106 | 43 | 105
COc1ccc(CN(C)C[C@@H]2OCCCC[C@H](C)Oc3ccc(NC(=O)C4CCCCC4)cc3C(=O)N([C@@H](C)CO)C[C@H]2C)cc1 | – | – | – | · | · | · | ·
O=S(=O)(c1ccc(F)cc1)N1C[C@H]2[C@@H](c3ccccc31)[C@H](CO)N2Cc1ccccc1Cl | – | – | 108 | 102 | – | – | 38
CCN(C[C@@H]1[C@@H](c2ccccc2)[C@H](CO)N1C(=O)COC)S(C)(=O)=O | – | – | – | · | · | · | ·
COc1ccc(S(=O)(=O)N(C)C[C@H]2Oc3c(NS(=O)(=O)c4cn(C)cn4)cccc3C(=O)N([C@H](C)CO)C[C@H]2C)cc1 | – | – | – | · | · | · | ·
COCCNC(=O)C[C@H]1C[C@@H]2c3cc(NC(=O)C4CCC4)ccc3O[C@@H]2[C@@H](CO)O1 | – | – | · | · | · | · | ·
CNC[C@@H]1Oc2ccc(NC(=O)NC3CCCCC3)cc2CC(=O)N([C@H](C)CO)C[C@H]1C | – | – | 119 | – | – | – | –
O=C(NCC[C@H]1CC[C@@H](NC(=O)C2CCCC2)[C@H](CO)O1)c1cnccn1 | – | – | · | · | · | · | ·
C[C@H](CO)N1C[C@H](C)[C@@H](CN(C)Cc2ccc(C(F)(F)F)cc2)Oc2ccc(NC(=O)Nc3cccc4ccccc34)cc2C1=O | – | – | 100 | 107 | – | – | –
Cc1noc(C)c1NC(=O)N(C)C[C@@H]1OCCCC[C@H](C)Oc2ccc(NC(=O)Nc3cccc4ccccc34)cc2C(=O)N([C@H](C)CO)C[C@@H]1C | – | – | – | · | · | · | ·
C[C@H](CO)N1C[C@H](C)[C@@H](CN(C)Cc2ccc(Cl)c(Cl)c2)Oc2ccc(NS(C)(=O)=O)cc2CC1=O | – | – | ? | 114.8 | – | – | 100.3
C[C@@H]1CN([C@@H](C)CO)S(=O)(=O)c2ccc(C#Cc3ccncc3)cc2O[C@H]1CN(C)S(=O)(=O)c1ccccc1 | – | – | – | · | · | · | ·
CC(C)C#Cc1ccc2c(c1)O[C@@H](CN(C)C(=O)c1cccc(F)c1)[C@@H](C)CN([C@H](C)CO)S2(=O)=O | – | – | 105 | 102 | – | – | 54
